Measured values taken from PubChem BioAssay (NCI).
About 79,000 compounds went through this panel and 15% of them were active in at least one assay; those are over-represented in the sample as a whole. Unmarked numbers belong to inactive results. The source made the active and inactive calls. Rule as the data show it: active = growth inhibition above about 70%; inactive = the rest.

Tests used:
[1] = NCI Yeast Anticancer Drug Screen. Data for the rad50EPP+ strain (AID 151);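 also: 0% = growth of vehicle-treated control cultures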; details: S. cerevisiae rad50 mutant strain, active compounds read high
Outline: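 In this screen, rad50EPP+ yeast were exposed to compounds. Growth inhibition was scored against vehicle-treated controls.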

[2] = NCI Yeast Anticancer Drug Screen. Data for the rad50 strain (AID 155);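 also: 0% = growth of vehicle-only cultures of the same strain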; details: S. cerevisiae rad50 strain growth inhibition, active compounds read high
Outline: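 Genetically altered yeast (DNA repair pathway); compound treatment; growth inhibition vs vehicle ctrl.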

[3] = NCI Yeast Anticancer Drug Screen. Data for the mec2-1 strain (AID 157); details: S. cerevisiae mec2-1 strain, active compounds read high
Outline: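 Vehicle-treated cultures served as reference for growth inhibition of compound-exposed mec2-1 yeast.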

[4] = NCI Yeast Anticancer Drug Screen. Data for the rad14 strain (AID 159);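 also: 0% = growth of vehicle-treated control cultures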; details: S. cerevisiae rad14 strain growth inhibition, active compounds read high
Outline: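 Test compounds were applied to a repair-deficient yeast strain. Its growth was then compared with that of cultures given vehicle alone, and inhibition was expressed relative to those controls.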

[5] = NCI Yeast Anticancer Drug Screen. Data for the sgs1 mgt1 strain (AID 161);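 also: 0% = growth of cultures given vehicle only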; details: S. cerevisiae sgs1 mgt1 strain, active compounds read high
Outline: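 Read-out: growth inhibition vs vehicle controls. Cells: mutant yeast strain deficient in DNA damage repair.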

[6] = NCI Yeast Anticancer Drug Screen. Data for the CLN2oe strain (AID 163);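 also: 0% = growth of vehicle-only control cultures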; details: S. cerevisiae CLN2oe strain, active compounds read high
Outline: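 Inhibition relative to vehicle-treated yeast is reported. Cells: strain with genetic alteration in cell-cycle control, grown with compound.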

[7] = NCI Yeast Anticancer Drug Screen. Data for the cln2 rad14 strain (AID 165);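 also: 0% = growth equal to vehicle treated cultures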; details: S. cerevisiae cln2 rad14 strain, active compounds read high
Outline: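 Each compound was tested on cln2 rad14 yeast. Inhibition of growth was calculated against vehicle-exposed controls.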

[8] = NCI Yeast Anticancer Drug Screen. Data for the bub3 strain (AID 167); details: S. cerevisiae bub3 mutant strain, active compounds read high
Outline: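 Yeast carrying a defined mutation is treated with each compound, and growth is compared with that of vehicle-exposed cells to give inhibition.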

[9] = NCI Yeast Anticancer Drug Screen. Data for the wt2 strain (AID 169);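 also: 0% = growth of vehicle-treated yeast cultures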; details: S. cerevisiae wt2 strain growth inhibition, active compounds read high
Outline: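 Inhibition of yeast growth was determined after compound treatment, normalised to controls receiving only vehicle.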

[10] = NCI Yeast Anticancer Drug Screen. Data for the mlh1 strain (AID 171);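 also: 0% = growth of vehicle-treated control cultures of the same strain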; details: S. cerevisiae mlh1 strain growth inhibition, active compounds read high
Outline: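 Vehicle-normalised growth inhibition of a repair- or checkpoint-altered yeast strain following compound treatment.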

[11] = NCI Yeast Anticancer Drug Screen. Data for the sgs1 strain (AID 173);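 also: 0% = growth of vehicle-only control cultures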; details: S. cerevisiae sgs1 mutant, active compounds read high
Outline: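 Screen format: yeast with repair or checkpoint alterations, compound exposure, growth read relative to vehicle.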

[12] = NCI Yeast Anticancer Drug Screen. Data for the mlh1 rad18 strain (AID 175); details: S. cerevisiae mlh1 rad18 strain growth inhibition, active compounds read high
Outline: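 Vehicle-treated cultures served as the reference for growth inhibition in a yeast strain carrying DNA damage repair alterations exposed to each compound.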

[13] = NCI Yeast Anticancer Drug Screen. Data for the rad18 strain (AID 177); details: S. cerevisiae rad18 mutant growth inhibition, active compounds read high
Outline: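 Test articles were incubated with altered yeast defective in DNA damage repair. Results are given as inhibition of growth versus vehicle.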

[14] = at 5.0 µM (retest, dose inferred, filed as 0.5)
[15] = at 50.0 µM (retest, dose inferred, filed as 5.0)

In the case of `Nc1nc(N)c(-c2ccc(Cl)c(Cl)c2)c(CP(Cl)(Cl)(Cl)Br)n1`, the growth inhibition ([1]; at 1.2 µM) is reported as -2%, the growth inhibition ([1]; at 3.7 µM) is reported as 4% and the growth inhibition ([1]; at 11.0 µM) is reported as 20%. It also gave a growth inhibition ([1]; at 33.0 µM) of 33%, a growth inhibition ([1]; at 100.0 µM) of 48% and a growth inhibition ([2]; at 1.2 µM) of 9%. The growth inhibition ([2]; at 3.7 µM) was 46%, the growth inhibition [2, 14] was 53% and the growth inhibition ([2]; at 11.0 µM) was 69%. The growth inhibition ([2]; at 33.0 µM) was 76% (active), the growth inhibition [2, 15] was 80% (active) and the growth inhibition ([2]; at 50.0 µM) was 62%. The growth inhibition ([2]; at 100.0 µM) was 59%, the growth inhibition ([3]; at 1.2 µM) was 4% and the growth inhibition ([3]; at 3.7 µM) was 7%. For the same compound, the growth inhibition [3, 14] was 39%, the growth inhibition ([3]; at 11.0 µM) was 13% and the growth inhibition ([3]; at 33.0 µM) was 38%. For the same compound, the growth inhibition [3, 15] was 78% (active), the growth inhibition ([3]; at 50.0 µM) was 42.4% and the growth inhibition ([3]; at 100.0 µM) was 27%. It also gave a growth inhibition ([4]; at 1.2 µM) of 6%, a growth inhibition ([4]; at 3.7 µM) of 8% and a growth inhibition ([4]; at 11.0 µM) of 27%. For the same compound, the growth inhibition ([4]; at 33.0 µM) was 37%, the growth inhibition ([4]; at 100.0 µM) was 54% and the growth inhibition [5, 14] was 30%. For the same compound, the growth inhibition [5, 15] was 82% (active), the growth inhibition ([5]; at 50.0 µM) was 63.6% and the growth inhibition ([6]; at 1.2 µM) was -2%. The growth inhibition ([6]; at 3.7 µM) was -6%, the growth inhibition ([6]; at 11.0 µM) was -9% and the growth inhibition ([6]; at 33.0 µM) was -2%. The growth inhibition ([6]; at 100.0 µM) was 10%, the growth inhibition [7, 14] was 0% and the growth inhibition [7, 15] was 22%. For the same compound, the growth inhibition ([7]; at 50.0 µM) was 9.75%, the growth inhibition ([8]; at 1.2 µM) was 10% and the growth inhibition ([8]; at 3.7 µM) was 23%. For the same compound, the growth inhibition [8, 14] was 45%, the growth inhibition ([8]; at 11.0 µM) was 42% and the growth inhibition ([8]; at 33.0 µM) was 56%. The growth inhibition [8, 15] was 78% (active), the growth inhibition ([8]; at 50.0 µM) was 51.4% and the growth inhibition ([8]; at 100.0 µM) was 55%. It also gave a growth inhibition ([9]; at 1.2 µM) of 7%, a growth inhibition ([9]; at 3.7 µM) of 18% and a growth inhibition ([9]; at 11.0 µM) of 56%. For the same compound, the growth inhibition ([9]; at 33.0 µM) was 80% (active), the growth inhibition ([9]; at 100.0 µM) was 94% (active) and the growth inhibition ([10]; at 1.2 µM) was -8%. For the same compound, the growth inhibition ([10]; at 3.7 µM) was -2%, the growth inhibition ([10]; at 11.0 µM) was 7% and the growth inhibition ([10]; at 33.0 µM) was 48%. The growth inhibition ([10]; at 100.0 µM) was 88% (active), the growth inhibition ([11]; at 1.2 µM) was -1% and the growth inhibition ([11]; at 3.7 µM) was 6%. The growth inhibition ([11]; at 11.0 µM) was 49%, the growth inhibition ([11]; at 33.0 µM) was 74% (active) and the growth inhibition ([11]; at 100.0 µM) was 92% (active). For the same compound, the growth inhibition [12, 14] was 64%, the growth inhibition [12, 15] was 88% (active) and the growth inhibition ([12]; at 50.0 µM) was 58.4%. The growth inhibition ([13]; at 1.2 µM) was 13%, the growth inhibition ([13]; at 3.7 µM) was 45% and the growth inhibition ([13]; at 11.0 µM) was 75% (active). The growth inhibition ([13]; at 33.0 µM) was 79% (active) and the growth inhibition ([13]; at 100.0 µM) was 74% (active).
In the case of `ClC1=C(Cl)C(Cl)(Cl)SS1`, the growth inhibition [2, 14] is reported as 100% (active), the growth inhibition [2, 15] is reported as 99% (active) and the growth inhibition ([2]; at 50.0 µM) is reported as 88.7% (active). The growth inhibition [3, 14] was 100% (active), the growth inhibition [3, 15] was 99% (active) and the growth inhibition ([3]; at 50.0 µM) was 91.5% (active). For the same compound, the growth inhibition [5, 14] was 100% (active), the growth inhibition [5, 15] was 99% (active) and the growth inhibition ([5]; at 50.0 µM) was 92.1% (active). For the same compound, the growth inhibition [7, 14] was 100% (active), the growth inhibition [7, 15] was 99% (active) and the growth inhibition ([7]; at 50.0 µM) was 91.5% (active). The growth inhibition [8, 14] was 100% (active), the growth inhibition [8, 15] was 99% (active) and the growth inhibition ([8]; at 50.0 µM) was 89.3% (active). The growth inhibition [12, 14] was 99% (active) and the growth inhibition [12, 15] was 99% (active).
Work on `Cc1ccc(P(c2ccc(C)cc2)c2ccc(C)cc2)cc1` yielded a growth inhibition ([2]; at 1.2 µM) of 16%, a growth inhibition ([2]; at 3.7 µM) of 26% and a growth inhibition [2, 14] of 57%. The growth inhibition ([2]; at 11.0 µM) was 25%, the growth inhibition ([2]; at 33.0 µM) was 33% and the growth inhibition [2, 15] was 96% (active). The growth inhibition ([2]; at 50.0 µM) was 37.7%, the growth inhibition ([2]; at 100.0 µM) was 36% and the growth inhibition ([3]; at 1.2 µM) was -3%. For the same compound, the growth inhibition ([3]; at 3.7 µM) was -2%, the growth inhibition [3, 14] was 58% and the growth inhibition ([3]; at 11.0 µM) was 2%. The growth inhibition ([3]; at 33.0 µM) was 24%, the growth inhibition [3, 15] was 98% (active) and the growth inhibition ([3]; at 50.0 µM) was 9.9%. The growth inhibition ([3]; at 100.0 µM) was 32%, the growth inhibition [5, 14] was 7% and the growth inhibition [5, 15] was 43%. It also gave a growth inhibition ([5]; at 50.0 µM) of 39.2%, a growth inhibition ([8]; at 1.2 µM) of 20% and a growth inhibition ([8]; at 3.7 µM) of 43%. For the same compound, the growth inhibition [8, 14] was 43%, the growth inhibition ([8]; at 11.0 µM) was 57% and the growth inhibition ([8]; at 33.0 µM) was 78% (active). For the same compound, the growth inhibition [8, 15] was 88% (active), the growth inhibition ([8]; at 50.0 µM) was 75.8% (active) and the growth inhibition ([8]; at 100.0 µM) was 75% (active). The growth inhibition [12, 14] was 49%, the growth inhibition [12, 15] was 97% (active) and the growth inhibition ([12]; at 50.0 µM) was 26.4%.
